Assay results from PMC7862700, “An all-to-all approach to the identification of sequence-specific readers for epigenetic DNA modifications on cytosine”.

Key:
Assay in all cases: DAPPL (digital affinity profiling via proximity ligation, sequencing); 10 mM Tris-HCl pH 7.5, 50 mM NaCl, 1 mM DTT, 4% glycerol, room temperature, 30 min; GST-TFs on glutathione beads, 16-mer random dsDNA library, 0.1% formaldehyde crosslink after washing; high values mean tight binding
Settings in all cases: protein: recombinant; tags: N-terminal GST; dsDNA, one strand shown
FLI1 = molecular target: T1, FLI1 (Homo sapiens, UniProt Q01543 1-452)
T1 sequence: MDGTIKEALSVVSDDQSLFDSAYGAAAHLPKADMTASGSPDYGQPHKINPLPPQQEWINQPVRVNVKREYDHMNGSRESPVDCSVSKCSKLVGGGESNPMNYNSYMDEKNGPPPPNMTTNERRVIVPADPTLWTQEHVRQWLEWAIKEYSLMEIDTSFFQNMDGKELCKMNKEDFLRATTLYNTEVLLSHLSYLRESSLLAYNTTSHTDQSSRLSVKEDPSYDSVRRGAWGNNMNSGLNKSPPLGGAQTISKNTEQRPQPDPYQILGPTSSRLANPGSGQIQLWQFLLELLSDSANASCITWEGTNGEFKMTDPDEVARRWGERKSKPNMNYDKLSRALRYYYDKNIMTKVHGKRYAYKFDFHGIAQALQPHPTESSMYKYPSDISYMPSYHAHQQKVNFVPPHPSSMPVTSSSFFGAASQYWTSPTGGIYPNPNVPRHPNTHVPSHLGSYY
How it was run: (§1)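 A tag-only sample was pooled with DNA-barcoded human transcription factors that had been expressed in yeast as GST fusions and captured on glutathione beads. The pools were incubated for 30 min at room temperature with 200 nmole of a random double-stranded 16-mer DNA library in Tris/NaCl/DTT/glycerol buffer, then washed, crosslinked with 0.1% formaldehyde, proximity-ligated (BsaI/T4 ligase, 1 h, 37 °C), PCR-amplified and sequenced on an Illumina NextSeq500. Binding signal is each hexamer's read frequency for a factor divided by its frequency for the tag-only sample.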

ELK1 = molecular target: T2, ELK1 (Homo sapiens, UniProt P19419 1-428)
T2 sequence: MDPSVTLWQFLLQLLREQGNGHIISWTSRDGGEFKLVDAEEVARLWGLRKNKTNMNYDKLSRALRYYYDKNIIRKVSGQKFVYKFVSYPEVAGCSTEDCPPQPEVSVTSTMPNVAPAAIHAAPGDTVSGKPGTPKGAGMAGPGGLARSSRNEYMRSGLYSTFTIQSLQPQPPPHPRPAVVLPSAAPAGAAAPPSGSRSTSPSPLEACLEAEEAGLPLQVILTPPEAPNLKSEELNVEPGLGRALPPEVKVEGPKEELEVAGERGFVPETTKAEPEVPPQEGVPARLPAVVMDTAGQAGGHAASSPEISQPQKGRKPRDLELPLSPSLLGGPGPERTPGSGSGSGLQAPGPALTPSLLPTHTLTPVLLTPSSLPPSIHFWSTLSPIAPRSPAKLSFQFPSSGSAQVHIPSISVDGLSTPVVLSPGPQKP
How it was run: as §1

GABPA = molecular target: T3, GABPA (Homo sapiens, UniProt Q06546 1-454)
T3 sequence: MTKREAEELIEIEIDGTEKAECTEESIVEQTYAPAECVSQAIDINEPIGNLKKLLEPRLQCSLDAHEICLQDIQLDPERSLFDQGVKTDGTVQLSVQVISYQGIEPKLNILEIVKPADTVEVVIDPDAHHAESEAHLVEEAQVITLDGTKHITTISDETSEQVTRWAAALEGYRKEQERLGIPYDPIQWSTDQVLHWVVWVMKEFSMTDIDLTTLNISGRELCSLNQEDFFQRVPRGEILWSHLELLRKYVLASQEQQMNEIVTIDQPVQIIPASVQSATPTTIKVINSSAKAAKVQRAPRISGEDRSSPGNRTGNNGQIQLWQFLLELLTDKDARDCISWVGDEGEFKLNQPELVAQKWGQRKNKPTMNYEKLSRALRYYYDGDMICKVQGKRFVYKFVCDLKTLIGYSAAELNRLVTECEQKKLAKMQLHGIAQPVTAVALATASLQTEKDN
How it was run: as §1

ERG = molecular target: T4, ERG (Homo sapiens, UniProt P11308 1-479)
T4 sequence: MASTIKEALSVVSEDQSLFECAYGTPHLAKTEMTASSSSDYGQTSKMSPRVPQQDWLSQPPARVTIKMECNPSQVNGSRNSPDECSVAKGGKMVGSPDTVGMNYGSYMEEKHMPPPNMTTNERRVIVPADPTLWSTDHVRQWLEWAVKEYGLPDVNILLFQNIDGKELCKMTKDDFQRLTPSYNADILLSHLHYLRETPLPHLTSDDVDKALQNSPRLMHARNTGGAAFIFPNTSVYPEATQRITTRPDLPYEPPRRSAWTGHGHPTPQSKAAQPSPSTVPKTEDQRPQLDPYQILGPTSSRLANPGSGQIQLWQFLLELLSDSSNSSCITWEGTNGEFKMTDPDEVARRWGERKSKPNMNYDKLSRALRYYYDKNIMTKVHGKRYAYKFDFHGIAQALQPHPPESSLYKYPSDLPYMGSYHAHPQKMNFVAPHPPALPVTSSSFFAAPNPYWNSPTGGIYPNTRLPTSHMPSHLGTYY
How it was run: as §1

ELF1 = ELF1 (Homo sapiens, UniProt P32519 1-619)
Sequence of ELF1 (P32519 whole entry): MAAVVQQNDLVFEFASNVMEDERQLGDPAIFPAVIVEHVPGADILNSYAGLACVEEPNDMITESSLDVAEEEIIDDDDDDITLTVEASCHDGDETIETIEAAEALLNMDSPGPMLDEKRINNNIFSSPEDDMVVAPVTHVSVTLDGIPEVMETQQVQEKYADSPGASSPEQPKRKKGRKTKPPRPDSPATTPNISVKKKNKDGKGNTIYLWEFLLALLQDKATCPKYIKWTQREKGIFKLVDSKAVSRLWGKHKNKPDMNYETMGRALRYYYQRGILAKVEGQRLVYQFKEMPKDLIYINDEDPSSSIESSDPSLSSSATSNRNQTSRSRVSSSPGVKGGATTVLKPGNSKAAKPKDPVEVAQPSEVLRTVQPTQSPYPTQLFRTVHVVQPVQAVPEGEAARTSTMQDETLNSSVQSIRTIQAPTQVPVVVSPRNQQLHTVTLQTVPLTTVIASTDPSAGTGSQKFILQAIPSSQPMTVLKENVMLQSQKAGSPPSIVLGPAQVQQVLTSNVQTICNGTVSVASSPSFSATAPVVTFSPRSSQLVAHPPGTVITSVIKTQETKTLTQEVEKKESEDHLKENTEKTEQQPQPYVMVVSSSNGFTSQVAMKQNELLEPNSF
How it was run: as §1

EHF = molecular target: T5, EHF (Homo sapiens, UniProt Q9NZC4 1-300)
T5 sequence: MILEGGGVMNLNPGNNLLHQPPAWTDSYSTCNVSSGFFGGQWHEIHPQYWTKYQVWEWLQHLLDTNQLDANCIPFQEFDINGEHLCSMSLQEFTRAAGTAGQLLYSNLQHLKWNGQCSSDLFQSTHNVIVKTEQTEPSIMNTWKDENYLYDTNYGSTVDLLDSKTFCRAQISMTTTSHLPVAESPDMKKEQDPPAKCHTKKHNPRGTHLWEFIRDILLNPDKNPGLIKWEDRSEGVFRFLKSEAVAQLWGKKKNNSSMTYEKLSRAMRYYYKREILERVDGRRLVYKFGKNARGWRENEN
How it was run: as §1

SPI1 = SPI1 (Homo sapiens, UniProt P17947 1-270)
How it was run: as §1

SPIB = SPIB (Homo sapiens, UniProt Q01892 1-262)
Sequence of SPIB (Q01892 whole entry): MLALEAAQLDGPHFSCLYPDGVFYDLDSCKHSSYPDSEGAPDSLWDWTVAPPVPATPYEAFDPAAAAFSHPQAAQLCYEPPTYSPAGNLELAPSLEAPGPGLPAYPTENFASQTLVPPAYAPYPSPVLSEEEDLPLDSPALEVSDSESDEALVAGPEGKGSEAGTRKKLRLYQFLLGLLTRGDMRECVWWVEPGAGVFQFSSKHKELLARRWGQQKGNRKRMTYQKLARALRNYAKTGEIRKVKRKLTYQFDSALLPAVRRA
How it was run: as §1

ELK3 = molecular target: T6, ELK3 (Homo sapiens, UniProt P41970 1-407)
T6 sequence: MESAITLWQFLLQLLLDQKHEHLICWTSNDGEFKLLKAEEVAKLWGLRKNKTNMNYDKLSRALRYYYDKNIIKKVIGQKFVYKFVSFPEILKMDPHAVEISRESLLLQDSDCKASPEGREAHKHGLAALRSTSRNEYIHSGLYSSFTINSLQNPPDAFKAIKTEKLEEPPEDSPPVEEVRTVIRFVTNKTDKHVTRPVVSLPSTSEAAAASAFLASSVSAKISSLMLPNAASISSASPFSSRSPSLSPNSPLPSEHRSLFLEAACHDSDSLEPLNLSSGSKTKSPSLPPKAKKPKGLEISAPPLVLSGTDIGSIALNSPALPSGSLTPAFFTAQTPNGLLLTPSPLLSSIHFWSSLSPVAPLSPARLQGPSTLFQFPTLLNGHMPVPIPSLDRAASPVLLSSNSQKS
How it was run: as §1

## ACATAC
FLI1
  binding signal: 1.18 fold enrichment (6-mer frequency, TF over GST control)
ELK1
  binding signal: 1.14 fold enrichment (6-mer frequency, TF over GST control)
GABPA
  binding signal: 1.19 fold enrichment (6-mer frequency, TF over GST control)
ERG
  binding signal: 1.19 fold enrichment (6-mer frequency, TF over GST control)
ELF1
  binding signal: 1.17 fold enrichment (6-mer frequency, TF over GST control)
EHF
  binding signal: 1.14 fold enrichment (6-mer frequency, TF over GST control)
SPI1
  binding signal: 1.16 fold enrichment (6-mer frequency, TF over GST control)
SPIB
  binding signal: 1.09 fold enrichment (6-mer frequency, TF over GST control)
ELK3
  binding signal: 1.17 fold enrichment (6-mer frequency, TF over GST control)

## GAACCC
FLI1
  binding signal: 1.12 fold enrichment (6-mer frequency, TF over GST control)
ELK1
  binding signal: 1.19 fold enrichment (6-mer frequency, TF over GST control)
GABPA
  binding signal: 1.16 fold enrichment (6-mer frequency, TF over GST control)
ERG
  binding signal: 1.18 fold enrichment (6-mer frequency, TF over GST control)
ELF1
  binding signal: 1.14 fold enrichment (6-mer frequency, TF over GST control)
EHF
  binding signal: 1.13 fold enrichment (6-mer frequency, TF over GST control)
SPI1
  binding signal: 1.16 fold enrichment (6-mer frequency, TF over GST control)
SPIB
  binding signal: 1.06 fold enrichment (6-mer frequency, TF over GST control)
ELK3
  binding signal: 1.19 fold enrichment (6-mer frequency, TF over GST control)

## TGTCAT
FLI1
  binding signal: 1.24 fold enrichment (6-mer frequency, TF over GST control)
ELK1
  binding signal: 1.08 fold enrichment (6-mer frequency, TF over GST control)
GABPA
  binding signal: 1.18 fold enrichment (6-mer frequency, TF over GST control)
ERG
  binding signal: 1.11 fold enrichment (6-mer frequency, TF over GST control)
ELF1
  binding signal: 1.15 fold enrichment (6-mer frequency, TF over GST control)
EHF
  binding signal: 1.17 fold enrichment (6-mer frequency, TF over GST control)
SPI1
  binding signal: 1.09 fold enrichment (6-mer frequency, TF over GST control)
SPIB
  binding signal: 1.2 fold enrichment (6-mer frequency, TF over GST control)
ELK3
  binding signal: 1.04 fold enrichment (6-mer frequency, TF over GST control)

## GACCTA
FLI1
  binding signal: 1.18 fold enrichment (6-mer frequency, TF over GST control)
ELK1
  binding signal: 1.07 fold enrichment (6-mer frequency, TF over GST control)
GABPA
  binding signal: 1.17 fold enrichment (6-mer frequency, TF over GST control)
ERG
  binding signal: 1.11 fold enrichment (6-mer frequency, TF over GST control)
ELF1
  binding signal: 1.21 fold enrichment (6-mer frequency, TF over GST control)
EHF
  binding signal: 1.15 fold enrichment (6-mer frequency, TF over GST control)
SPI1
  binding signal: 1.02 fold enrichment (6-mer frequency, TF over GST control)
SPIB
  binding signal: 1.08 fold enrichment (6-mer frequency, TF over GST control)
ELK3
  binding signal: 1.21 fold enrichment (6-mer frequency, TF over GST control)

## TTGTAC
FLI1
  binding signal: 1.37 fold enrichment (6-mer frequency, TF over GST control)
ELK1
  binding signal: 1.51 fold enrichment (6-mer frequency, TF over GST control)
GABPA
  binding signal: 1.32 fold enrichment (6-mer frequency, TF over GST control)
ERG
  binding signal: 1.33 fold enrichment (6-mer frequency, TF over GST control)
ELF1
  binding signal: 1.41 fold enrichment (6-mer frequency, TF over GST control)
EHF
  binding signal: 1.33 fold enrichment (6-mer frequency, TF over GST control)
SPI1
  binding signal: 1.39 fold enrichment (6-mer frequency, TF over GST control)
SPIB
  binding signal: 1.44 fold enrichment (6-mer frequency, TF over GST control)
ELK3
  binding signal: 1.18 fold enrichment (6-mer frequency, TF over GST control)

## CCAAAC
FLI1
  binding signal: 1.02 fold enrichment (6-mer frequency, TF over GST control)
ELK1
  binding signal: 1.13 fold enrichment (6-mer frequency, TF over GST control)
GABPA
  binding signal: 1.15 fold enrichment (6-mer frequency, TF over GST control)
ERG
  binding signal: 1.11 fold enrichment (6-mer frequency, TF over GST control)
ELF1
  binding signal: 1.16 fold enrichment (6-mer frequency, TF over GST control)
EHF
  binding signal: 1.07 fold enrichment (6-mer frequency, TF over GST control)
SPI1
  binding signal: 1.06 fold enrichment (6-mer frequency, TF over GST control)
SPIB
  binding signal: 1.06 fold enrichment (6-mer frequency, TF over GST control)
ELK3
  binding signal: 1.15 fold enrichment (6-mer frequency, TF over GST control)

## TAATGT
FLI1
  binding signal: 1.15 fold enrichment (6-mer frequency, TF over GST control)
ELK1
  binding signal: 1.02 fold enrichment (6-mer frequency, TF over GST control)
GABPA
  binding signal: 1.08 fold enrichment (6-mer frequency, TF over GST control)
ERG
  binding signal: 1.09 fold enrichment (6-mer frequency, TF over GST control)
ELF1
  binding signal: 1.11 fold enrichment (6-mer frequency, TF over GST control)
EHF
  binding signal: 1.07 fold enrichment (6-mer frequency, TF over GST control)
SPI1
  binding signal: 1.06 fold enrichment (6-mer frequency, TF over GST control)
SPIB
  binding signal: 1.05 fold enrichment (6-mer frequency, TF over GST control)
ELK3
  binding signal: 1.09 fold enrichment (6-mer frequency, TF over GST control)

## GCTACA
FLI1
  binding signal: 1.16 fold enrichment (6-mer frequency, TF over GST control)
ELK1
  binding signal: 1.07 fold enrichment (6-mer frequency, TF over GST control)
GABPA
  binding signal: 1.22 fold enrichment (6-mer frequency, TF over GST control)
ERG
  binding signal: 1.13 fold enrichment (6-mer frequency, TF over GST control)
ELF1
  binding signal: 1.17 fold enrichment (6-mer frequency, TF over GST control)
EHF
  binding signal: 1.21 fold enrichment (6-mer frequency, TF over GST control)
SPI1
  binding signal: 1.2 fold enrichment (6-mer frequency, TF over GST control)
SPIB
  binding signal: 1.24 fold enrichment (6-mer frequency, TF over GST control)
ELK3
  binding signal: 1.19 fold enrichment (6-mer frequency, TF over GST control)
